Data taken from PubChem BioAssay (Tox21).
Where “and” joins values, the source holds several entries; their conditions need not be identical. Identical values can stand only once. Records with an inconclusive call do not appear. Values without a mark were called inactive. Calls of active or inactive are those of the source. The call rests on the fitted dose curve; in most records, active means well fitted inhibition curve with a large enough effect in the repeat runs; inconclusive means weak or mixed curves; inactive means flat fitted curve, though single readings scatter.

Target: Voltage-gated inwardly rectifying potassium channel KCNH2 (Homo sapiens) (UniProt Q12809)
Sequence (Q12809 whole entry, looked up): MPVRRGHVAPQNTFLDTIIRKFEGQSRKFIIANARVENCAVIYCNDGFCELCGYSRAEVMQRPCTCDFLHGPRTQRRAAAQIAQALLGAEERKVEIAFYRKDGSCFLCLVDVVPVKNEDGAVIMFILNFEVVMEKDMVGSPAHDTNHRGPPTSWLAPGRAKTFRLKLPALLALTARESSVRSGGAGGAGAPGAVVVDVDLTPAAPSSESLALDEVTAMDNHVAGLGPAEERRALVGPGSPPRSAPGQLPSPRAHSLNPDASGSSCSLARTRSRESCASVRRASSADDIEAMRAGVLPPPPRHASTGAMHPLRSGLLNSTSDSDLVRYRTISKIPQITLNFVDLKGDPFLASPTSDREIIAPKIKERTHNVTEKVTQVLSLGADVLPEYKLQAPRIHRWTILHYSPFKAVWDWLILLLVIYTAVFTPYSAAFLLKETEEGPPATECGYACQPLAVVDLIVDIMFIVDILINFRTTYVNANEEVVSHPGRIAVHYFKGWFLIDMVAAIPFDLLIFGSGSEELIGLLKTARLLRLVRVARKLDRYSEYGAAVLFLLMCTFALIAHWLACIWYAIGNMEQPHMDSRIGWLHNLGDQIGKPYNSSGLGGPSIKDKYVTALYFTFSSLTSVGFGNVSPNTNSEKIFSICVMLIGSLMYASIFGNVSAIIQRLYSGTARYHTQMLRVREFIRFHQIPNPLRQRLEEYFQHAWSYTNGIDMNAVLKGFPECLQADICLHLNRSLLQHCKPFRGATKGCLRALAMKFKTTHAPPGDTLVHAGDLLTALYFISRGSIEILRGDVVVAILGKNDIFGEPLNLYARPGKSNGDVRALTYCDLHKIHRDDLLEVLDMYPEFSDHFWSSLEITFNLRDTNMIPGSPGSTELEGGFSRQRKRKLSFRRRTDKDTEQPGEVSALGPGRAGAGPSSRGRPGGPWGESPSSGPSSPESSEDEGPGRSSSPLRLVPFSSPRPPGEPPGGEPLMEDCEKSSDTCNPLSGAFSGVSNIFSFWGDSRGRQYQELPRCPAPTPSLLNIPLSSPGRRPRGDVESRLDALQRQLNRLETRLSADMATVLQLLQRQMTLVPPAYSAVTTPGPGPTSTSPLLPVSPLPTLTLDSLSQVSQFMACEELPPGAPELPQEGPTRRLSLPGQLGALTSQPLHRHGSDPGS
Assay: Human Ether-a-go-go-Related Gene (hERG) channel small molecule antagonists: fluorescence cell-based qHTS assay (AID 1671200); further: nearly all actives have a fitted effect of over 50% in size
Conditions: hERG-U2OS cells, FluxOR thallium flux fluorescence; series mostly up to 76.8 µM; activity change, negative = inhibition: at the top concentration
Text: National Center for Advancing Translational Sciences [NCATS]
U.S. Environmental Protection Agency [EPA]
National Institutes of Environmental Health Sciences [NIEHS]
National Toxicology Program [NTP]
U.S. Food and Drug Administration [FDA]
Mutations in the hERG channel cause Long QT (LQT) syndrome. LQT syndrome is a cardiac disorder which can cause ventricle arrhythmia and sudden death. Additionally, compounds which block the hERG channel can cause acquired LQT syndrome. Several FDA approved drugs have been removed from the market due to their hERG blocking activity. A cell-based hERG channel inhibition assay can be used to screen chemical compounds that inhibit hERG channel. This assay measures hERG channel activity using thallium ions as surrogate ions to measure potassium into the cells.
Tox21 Assay Protocol Summary:
hERG-U2OS cells were resuspended in culture medium and dispensed into 1536-well, black wall/clear-bottom plates at 1000cells/well/3uL using a Multidrop Combi dispenser (Thermo Fisher, Waltham, MA). After plates were incubated at 37 C overnight, 3 uL of Loading Buffer provided by FluxOR II Potassium Ion Channel Assay kit (Thermo, Carlsbad, CA) was added to each well. The assay plates were then incubated at room temperature in the dark for 1h. […] After the assay plates were incubated at room temperature for 10 min, 1 uL of Stimulus Buffer provided by FluxOR II Potassium Ion Channel Assay kit was added into each well and fluorescence intensity (480nm excitation/540nm emission) was continuously measured for 2 min at 1 second intervals using a Functional Drug Screening System (FDSS) 7000EX kinetic plate reader (Hamamatsu, Japan).
On the % scale 0 is the no-effect control and ±100 the full control effect; potency means the concentration at half of the fitted maximal effect.

SMILES | activity change, negative = inhibition | Potency
CCCCN1CCCC[C@H]1C(=O)Nc1c(C)cccc1C | -6.7% [at 35.3 µM] | –
CC(C)(C)C1CCC(CC2=C(O)c3ccccc3C(=O)C2=O)CC1 (stereo not given) | 10.7% [at 35.3 µM] | –
CC(C)(C)c1ccc(C(=O)O)cc1 | 0.883% | –
CN1CCN(CCC(=O)N2c3ccccc3Sc3ccc(C(F)(F)F)cc32)CC1 | – | 4.77 µM (active)
Clc1ccccc1C(c1ccccc1)(c1ccccc1)n1ccnc1 | – | 19.5 µM (active) and 16.9 µM (active)
Clc1ccc2n[nH]nc2c1 | 1.82% | –
CSc1ccc(C(=O)c2[nH]c(=O)[nH]c2C)cc1 | 3.77% [at 35.3 µM] | –
CN(C)c1ccc(SC#N)cc1 | -11% | –
[O-][n+]1ccccc1SSc1cccc[n+]1[O-] | 14% [at 15.8 µM] | –
C=C(C)C(=O)OCC[N+](C)(C)C | 1.58% | –
O=C(c1ccc(O)cc1O)c1ccc(O)cc1O | – | inactive
O=c1[nH]sc2ccccc12 | – | 49 µM (active)
Cc1cccc(S(=O)(=O)O)c1C | 2.16% | –
CC(C)(C)C(=O)OCOC(=O)[C@@H]1N2C(=O)[C@@H](NC(=O)[C@H](N)c3ccccc3)[C@H]2SC1(C)C | -0.346% [at 35.3 µM] | –
O=C(c1ccc(F)cc1)C1CCN(CCn2c(=O)[nH]c3ccccc3c2=O)CC1 | – | 2.39 µM (active)
NNc1nc(-c2ccc([N+](=O)[O-])cc2)cs1 | – | 19.5 µM (active)
NC(=O)C1(N2CCCCC2)CCN(CCCN2c3ccccc3CCc3ccc(Cl)cc32)CC1 | – | 1.34 µM (active)
c1cc(C(c2ccc(OCC3CO3)cc2)c2ccc(OCC3CO3)cc2)ccc1OCC1CO1 (stereo not given) | -20.1% | –
CCN(C(=O)c1cc(C)cc(OC[C@H](C)Nc2ccncc2)c1)C(C)C | – | 17.2 µM (active)
COc1cc(/C=C/C(=O)O[C@H]2CC[C@]34C[C@]35CC[C@]3(C)[C@@H]([C@H](C)CCC=C(C)C)CC[C@@]3(C)[C@@H]5CC[C@H]4C2(C)C)ccc1O | 7.99% [at 35.3 µM] | –

SMILES | activity change, negative = inhibition | Potency
Cc1[nH]nc2c1N=C(c1ccccc1Cl)c1cc([N+](=O)[O-])ccc1N2 | – | 8.71 µM (active)
NC(=O)NS(=O)(=O)c1ccc(N)cc1 | 2.09% [at 35.3 µM] | –
CCC(C)(C)C1CCCCC1OC(C)=O (stereo not given) | 1.49% | –
CCC(N)(CO)CO | -10% | –
CCOc1nc2cccc(C(=O)OC(C)OC(=O)OC3CCCCC3)c2n1Cc1ccc(-c2ccccc2-c2nn[nH]n2)cc1 (stereo not given) | -28.5% | –
CC[C@H](c1ccc(O)cc1)[C@@H](CC)c1ccc(O)cc1 | – | inactive
O=C(O)c1cc(O)c2c(c1)C(=O)c1cccc(O)c1C2=O | -12.7% | –
C/C=C(\C)C(=O)OCc1ccccc1 | 1.84% | –
Cc1cc(CCN2CCN(c3nsc4ccccc34)CC2)cc2c1NC(=O)CC2(C)C | – | 21.9 µM (active)
O=C1CCCCCN1SSN1CCCCCC1=O | -3.58% | –
O=CC=C(c1ccccc1)c1ccccc1 | – | 39.2 µM (active)
C=C(C)C(=O)OCC(O)COc1ccc(C(C)(C)c2ccc(OCC(O)COC(=O)C(=C)C)cc2)cc1 (stereo not given) | -11.7% | –
CCCCCCCC(=O)[O-].CCCCCCCC(=O)[O-].[Zn+2] | 3.54% [at 35.3 µM] | –
Cc1ccc(O)c(C(C)(C)C)c1 | – | inactive
NC(=O)CC[C@@H]1NC(=O)[C@H](Cc2ccccc2)NC(=O)[C@H](Cc2ccc(O)cc2)NC(=O)CCSSC[C@@H](C(=O)N2CCC[C@H]2C(=O)N[C@@H](CCCN=C(N)N)C(=O)NCC(N)=O)NC(=O)[C@H](CC(N)=O)NC1=O | -0.547% [at 35.3 µM] | –
CCOC(=O)O[C@]1(C(=O)OCCl)CC[C@H]2[C@@H]3CCC4=CC(=O)C=C[C@]4(C)[C@H]3[C@@H](O)C[C@@]21C | -15.1% [at 35.3 µM] | –
C=CC(=O)OCCn1c(=O)n(CCOC(=O)C=C)c(=O)n(CCOC(=O)C=C)c1=O | 2% | –
Nc1ccc(N)c2ccccc12 | 0.0033% | –
CCCCCCCC[N+](CCCCCCCC)(CCCCCCCC)CCCCCCCC | – | 0.69 µM (active)
CC(C)(C)C(=O)OCOC(=O)C1N2C(=O)CC2S(=O)(=O)C1(C)C (stereo not given) | 2.36% [at 35.3 µM] | –
